Compounds with a hit are over-represented: about 3.9% of the library has one in this group of screens.
3CLpro inhibitor = SARS-CoV 3CLpro protease inhibitors, primary screen, biochemical, quenched FRET. inhibition, % at 6 µM. 0.14% of 290,000 active. recombinant SARS-CoV 3CLpro, quenched FRET peptide cleavage; in the data active = inhibition above about 12%
Anthrax LF prot = Bacillus anthracis LF protease inhibitors, primary screen, biochemical, multiplex microsphere, MLPCN library; inhibition, % at 10 µM; 0.12% of 360,000 active; multiplex microsphere protease cleavage assay; also: plate controls were buffer without enzyme for full effect and enzyme alone for no effect
Autofluor counter = compound fluorescence in toxin protease inhibitor counterscreen. fluorescence intensity (test concentration not listed). compound autofluorescence counterscreen, microsphere flow cytometry; hits give high values. 3.1% of 360,000 active; in the data active = fluorescence intensity above about 16000; inconclusive = no clear call, values can overlap the other calls
CCHF vOTU inh = CCHFV vOTU protease inhibitors, primary screen, biochemical, Pep-AMC substrate, fluorescence. Crimean-Congo hemorrhagic fever virus L polyprotein viral ovarian tumor (vOTU) protease …. inhibition, % at 11.5 µM. 0.55% of 370,000 active. AID 651958, 2012; in the data active = inhibition above about 30%; also: 0% = vehicle wells with enzyme and 100% = no enzyme wells
BoNT-A LC inh2 = BoNT/A light chain protease inhibitors, primary screen, biochemical, flow cytometry, MLPCN library | multiplex microsphere protease substrate cleavage | inhibition, % at 10 µM | 0.17% of 360,000 active | AID 588499, 2011; also: plate controls were buffer without enzyme for full effect and enzyme alone for no effect
BoNT F protease = BoNT/F light chain protease inhibitors, primary screen, biochemical, flow cytometry, MLPCN library. Botulinum neurotoxin type F light chain protease (Clostridium botulinum). Multiplex microsphere protease cleavage assay. inhibition, % at 10 µM. 0.22% of 360,000 active; in the data active = inhibition above about 35%, passing the limit was not always enough; inconclusive = no clear call, values can overlap the other calls; also: plate controls were buffer without enzyme for full effect and enzyme alone for no effect
Numbers without * were called inactive. Rule as the data show it, unless noted: active = inhibition above about 30%; inconclusive = no clear call, values can overlap the other calls; inactive = below that.

`Nc1c(C(=O)NCc2ccc(F)cc2)c2nc3ccccc3nc2n1CCCN1CCOCC1` gave 3CLpro inhibitor -2, Anthrax LF prot 2, Autofluor counter 23744*, CCHF vOTU inh -37, BoNT-A LC inh2 4 and BoNT F protease -2.
`O=C(NNC(=O)C1CC1c1ccccc1)Nc1cccc(Cl)c1` (centres undefined) gave 3CLpro inhibitor 4, Anthrax LF prot -1, Autofluor counter 11167, CCHF vOTU inh -2, BoNT-A LC inh2 0 and BoNT F protease -2.
For CCC(=O)N(c1ccccc1)C1CCN(C(=O)C(Cc2ccccc2)NC(C)=O)CC1 (centres undefined) the results were CCHF vOTU inh -8.
For O=C(NCCO)C1(C(=O)C2CC2)CC(c2ccccc2C(F)(F)F)=NO1 (centres undefined) the results were CCHF vOTU inh -6.
Screening Cc1c(-c2cccs2)[n+](=O)c2c(n1[O-])CCCC2 returned 3CLpro inhibitor 2, Anthrax LF prot -22, Autofluor counter 20042*, CCHF vOTU inh 9, BoNT-A LC inh2 4 and BoNT F protease 11.
`C=C(C)/C=C1/CN(Cc2ccc3c(c2)OCO3)C(=N)N1C(=O)OCc1ccccc1` gave CCHF vOTU inh 11.
`c1csc(-c2nnc3ccccn23)c1` gave 3CLpro inhibitor 0, Anthrax LF prot -4, Autofluor counter 18537*, CCHF vOTU inh -1, BoNT-A LC inh2 inconclusive and BoNT F protease 9.
Cc1ccccc1OCCN1C(=O)NC2(CCc3ccccc32)C1=O (centres undefined) was read as 3CLpro inhibitor 1, Anthrax LF prot 0, Autofluor counter 20031*, CCHF vOTU inh -4, BoNT-A LC inh2 1 and BoNT F protease 1.
For Cc1cc(C)nc(N2CCCC(C(=O)NCc3cccs3)C2)n1 (centres undefined) the results were 3CLpro inhibitor -1, Anthrax LF prot -4, Autofluor counter 21442*, CCHF vOTU inh 12, BoNT-A LC inh2 3 and BoNT F protease 3.
Screening Cc1ccc(S(=O)(=O)CCC(=O)OCC(=O)N2CC(=O)Nc3ccccc32)cc1 returned 3CLpro inhibitor 2, Anthrax LF prot -6, Autofluor counter 22432*, CCHF vOTU inh -1, BoNT-A LC inh2 -1 and BoNT F protease -3.
CCC(Sc1nc(C)cc(=O)[nH]1)C(=O)Nc1nc2c(s1)CCCC2 (centres undefined) was read as 3CLpro inhibitor 4, Anthrax LF prot -7, Autofluor counter 22164*, CCHF vOTU inh 1, BoNT-A LC inh2 inconclusive and BoNT F protease -3.
Screening O=C(C1CCCN1S(=O)(=O)c1ccc(Br)s1)N1CCc2ccccc2C1 (centres undefined) returned CCHF vOTU inh -7.
Screening O=S1(=O)N[C@H](Cc2ccccc2)COc2cccc(NCCO)c21 returned CCHF vOTU inh -3.
`Cn1c(=O)[nH]c2c(Br)nccc21` gave CCHF vOTU inh 2.
Screening C=CCSc1ncnc2c1oc1nc3c(cc12)COC(C)(C)C3 returned 3CLpro inhibitor 5, Anthrax LF prot 7, Autofluor counter 5360, CCHF vOTU inh 6, BoNT-A LC inh2 0 and BoNT F protease 1.
COC(=O)c1cn(C(=O)c2ccc(OC)cc2)c2ccccc12 was read as 3CLpro inhibitor -2, Anthrax LF prot -8, Autofluor counter 4142, CCHF vOTU inh -1, BoNT-A LC inh2 1 and BoNT F protease 36*.
COc1ccc(C(=O)O/N=C/c2c(C(F)(F)F)nn(C)c2SCc2ccccc2Cl)cc1 was read as 3CLpro inhibitor -5, Anthrax LF prot -2, Autofluor counter 22636*, CCHF vOTU inh 1, BoNT-A LC inh2 1 and BoNT F protease -2.
`Cn1c(=O)c2c(ncn2CC(=O)N(Cc2ccccc2)c2ccccn2)n(C)c1=O` gave 3CLpro inhibitor 9, Anthrax LF prot 0, Autofluor counter 23173*, CCHF vOTU inh 4, BoNT-A LC inh2 0 and BoNT F protease -2.
For Cc1ccc(NC(=O)N/C=C/c2ccco2)cc1 the results were 3CLpro inhibitor 3, Anthrax LF prot -1, Autofluor counter 22171*, CCHF vOTU inh 15, BoNT-A LC inh2 1 and BoNT F protease 4.
Screening O=C(C(=O)N1CCC(CNS(=O)(=O)c2ccc(F)cc2)CC1)c1cccs1 returned CCHF vOTU inh -8.
For CCC(C)N(C(=O)CN1C(=O)C2CCCCN2C(=O)c2ccccc21)C(C)CC (centres undefined) the results were CCHF vOTU inh 1.
Screening CCOC(=O)C1CCN(C(=O)c2cccc(C(=O)N3CCC(C(=O)OCC)CC3)c2)CC1 returned 3CLpro inhibitor 0, Anthrax LF prot 2, Autofluor counter 21616*, CCHF vOTU inh 11, BoNT-A LC inh2 inconclusive and BoNT F protease -3.
CCN1C(=O)/C(=C\N2CCN(c3ccc(F)cc3)CC2)SC1=S was read as 3CLpro inhibitor 5, Anthrax LF prot -1, Autofluor counter 16210*, CCHF vOTU inh -13, BoNT-A LC inh2 inconclusive and BoNT F protease -2.
`CSc1ccccc1NC(=O)Nc1cccc(Cl)c1Cl` gave 3CLpro inhibitor -1, Anthrax LF prot 1, Autofluor counter 20444*, CCHF vOTU inh 3, BoNT-A LC inh2 0 and BoNT F protease 0.
CCOC(=O)C1(CCc2ccccc2)CCN(C(=O)c2cccc(C)n2)CC1 was read as 3CLpro inhibitor -3, Anthrax LF prot 0, Autofluor counter 2136, CCHF vOTU inh 15, BoNT-A LC inh2 -1 and BoNT F protease -2.
`CCOc1ccc(C(=O)Nc2ccccc2-c2ccccc2)cc1Cl` gave 3CLpro inhibitor 1, Anthrax LF prot -7, Autofluor counter 17980*, CCHF vOTU inh -10, BoNT-A LC inh2 6 and BoNT F protease 6.
For CCn1c(SCC(=O)N2CCCCC2C)nc2ccsc2c1=O (centres undefined) the results were 3CLpro inhibitor 1, Anthrax LF prot -3, Autofluor counter 7945, CCHF vOTU inh -10, BoNT-A LC inh2 1 and BoNT F protease 16.
`Cc1ccc(S(=O)(=O)N2CCN(C(=O)N3CCOCC3)C2C)cc1` (centres undefined) gave 3CLpro inhibitor -4, Anthrax LF prot -1, Autofluor counter 23303*, CCHF vOTU inh -5, BoNT-A LC inh2 -1 and BoNT F protease -1.
Screening CCn1c(CNC(=O)c2ccco2)nnc1SCC(=O)Nc1ccc(Br)cc1F returned 3CLpro inhibitor 1, Anthrax LF prot -5, Autofluor counter 20415*, CCHF vOTU inh -4, BoNT-A LC inh2 5 and BoNT F protease 8.
